Target: CSE1L
Assay: pooled miR-30 sensor sort-seq; sequence = guide strand
Conditions: shRNA
Also: reference of the scale not given here.

Row | Sequence | sensor-assay potency score (higher = more potent)
1 | TATTGCTTCAAACATGTAGTGA | -0.339
2 | TTGGGTTCTTACTAACAGCTAA | -0.417
3 | AAAACTTGCATAATCCTCGTAC | 0.387
4 | TAAGTATGAACAACAATACTTT | -0.402
5 | TATATTGGTCAACTGATTCAGG | -0.381
6 | TAACAGCTAATAGCTTCTGTGT | -1.13
7 | TTAGCTTTGCAAGTTATTCTTA | 0.362
8 | TTGACTTAAATTCATGACGGTA | -0.629
9 | TTATGGATAAACATATTGCTTC | -0.779
10 | TTCTGTGGAAAATCTTCTCTGC | 0.43
11 | TAATATATTTGATACCGTCAGC | -0.712
12 | TTAATCAAGAGAGGAATCGAGA | -0.818
13 | TTCATCTTCAACAATTCTCCAG | -0.255
14 | TAGAAGATAAAAACCTTGGTGG | 0.264
15 | TTTTAAATAATGAATGTGCTGT | 0.306
16 | TTGTGTAATTCCATGCTTCTGT | -0.12
17 | TTGACCTACAGGATCATGCTCT | 0.379
18 | TAGCAGAATCTCAACAAACGGT | -0.43
19 | TTGAATTGCATTACTTACCAAC | -0.851
20 | TCATCTTCAACAATTCTCCAGT | -0.0113
21 | TAAGATTTCAGTAAACACCAAA | -0.574
22 | TACATTTCCAGATACCTTCTGA | -0.0308

From the OligoGym collection
